# Source: the supplement of paper PMC9897528
# A number with no mark means an inactive call.
# System: Scedosporium aurantiacum CBS 136046
# Assay: growth inhibition relative to DMSO control (OD600); higher = more antifungal activity, active = 80 or more
# Conditions: 5 µM; 72 h; 37 °C
# 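Also: conidia screened in RPMI 1640 medium under 5% CO2, growth read by spectrophotometer, medium with 0.5% DMSO serving as the untreated reference.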
row,Structure (SMILES),growth inhibition
1,C[N+]1(C)CCCC(OC(=O)C(O)(c2ccccc2)c2ccccc2)C1 (stereo not drawn),34.9%
2,COc1ccccc1CN[C@H]1C2CCN(CC2)[C@H]1C(c1ccccc1)c1ccccc1,25.9%
3,CCN1CCN(Cc2nc3ccc([N+](=O)[O-])cc3c(=O)n2-c2ccccc2F)CC1,2.42%
4,CC(C)Oc1cccc(NC(=O)c2ccccc2C(F)(F)F)c1,6.87%
5,CCCCc1ccc(C(=O)O)nc1,15.8%
6,NC1(C(=O)O)CCP(=O)(O)CC1 (stereo not drawn),11.9%
7,Nc1c(C(=O)NCc2ccco2)c2nc3ccccc3nc2n1CCN1CCCCC1,36.7%
8,C[C@@]1(O)[C@H](O)[C@@H](CO)O[C@H]1n1ccc2c(N)ncnc21,3.66%
9,CN1C(=O)C(c2ccccc2)C(=O)N(c2ccccc2)c2cc(C(F)(F)F)ccc21 (stereo not drawn),2.84%
10,O=C(NC12CC3CC(CC(C3)C1)C2)c1cc2ccccc2[nH]1,1.85%
11,COc1cc(C(C)(C)CCCC(C)C)cc(OC)c1OC,13.3%
12,C[C@H]1CC[C@]2(NC1)O[C@H]1C[C@H]3[C@@H]4CC[C@H]5C[C@@H](O)CC[C@]5(C)[C@H]4CC[C@]3(C)[C@H]1[C@@H]2C,8.88%
13,COC(=O)Nc1nc2ccccc2[nH]1,1.58%
